In ChEMBL document CHEMBL3433997, “St. Jude Leishmania screening dataset” (2016):

target: Solute carrier family 2, facilitated glucose transporter member 1 (Homo sapiens) (UniProt P11166); assay: ST_JUDE_LEISH: Cytotoxicity at 2uM final concentration against transgenic Leishmania Mexicana promastigotes LmGLUT1 that are glucose transport deficient and complemented with the human glucose transporter GLUT1. Activity is measured by DNA content using SYBR green in vitro; type: functional
Sequence (P11166 whole entry): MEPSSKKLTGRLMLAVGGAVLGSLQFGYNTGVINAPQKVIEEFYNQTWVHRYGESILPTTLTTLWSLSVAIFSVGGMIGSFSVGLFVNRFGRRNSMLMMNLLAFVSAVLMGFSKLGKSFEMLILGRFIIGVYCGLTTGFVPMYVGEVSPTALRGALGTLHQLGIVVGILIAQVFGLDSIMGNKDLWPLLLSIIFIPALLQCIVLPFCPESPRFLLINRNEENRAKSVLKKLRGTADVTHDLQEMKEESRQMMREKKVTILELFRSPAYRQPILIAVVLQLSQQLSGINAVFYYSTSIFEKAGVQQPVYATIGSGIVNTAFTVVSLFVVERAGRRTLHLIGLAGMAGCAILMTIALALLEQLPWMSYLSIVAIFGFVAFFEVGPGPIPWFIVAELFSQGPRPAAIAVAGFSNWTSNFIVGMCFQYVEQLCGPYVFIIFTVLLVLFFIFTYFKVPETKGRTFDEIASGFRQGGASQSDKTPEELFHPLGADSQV

| Compound | inhibition [%] |
| --- | --- |
| CC(=O)c1cccc(S(=O)(=O)NCCCNc2nc3cc(C)cc(C)c3cc2C#N)c1 | -0.68 |
| COc1c(C2CCN(CCCCNC(=O)c3ccc(-c4ccc(C#N)cc4)nc3)CC2)ccc2c1CCCC2 | 1.52 |
| Cc1cc([N+](=O)[O-])ccc1NC(=O)Nc1cccc(C(F)(F)F)c1 | 5.58 |
| CN1CCN(c2cc3c(cc2Cl)CCN3C(=O)Cc2ccc(Cl)c(NC(=O)Nc3cccc(C#N)c3)c2)CC1 | -0.57 |
| CN1CCN(c2ccnc3ccc(NC(=O)Nc4ccc(-c5ccncc5)c(C#N)c4)cc23)CC1 | -0.68 |
| O=C(C=Cc1cccs1)Nc1ccc(-c2nc3ccccc3[nH]2)cc1 | 1.65 |
| COc1cc(Cc2cnc(N)nc2N)cc(OCCCCC2SC(=O)NC2=O)c1OC (stereo not given) | 2.3 |
| COc1ccc(S(=O)(=O)NC2CCN(CCCOc3ccnc4cc(Cl)ccc34)C2)cc1OC (stereo not given) | 3.41 |
| CN1CCCC1CCNCc1cccc(-c2cnc(N(C)C3CCCCC3)nc2)c1 (stereo not given) | 102 |
| O=C(Cn1cc(C(F)(F)F)cc(Cl)c1=O)N1CCN(S(=O)(=O)c2ccc(Cl)cc2)CC1 | 2.2 |
| COc1ccc(CN2CCC(NCc3ccc(C(F)(F)F)cc3)CC2)cc1 | 19.2 |
| CN(C)CCCOc1ccccc1CN1CC[C@H](NC(=O)c2ccc(Cl)c(Cl)c2)C1 | -0.17 |
| Cc1ccccc1C1CCN(C2CCC(NC(=O)/C=C/c3ccc(C(F)(F)F)cc3F)CC2)CC1 (stereo not given) | 1.85 |
| Cc1cccc(NC(=O)NCc2ccccc2)n1 | 1.62 |
| Nc1nc(N)c2c(n1)CCc1cc(Br)ccc1-2 | 1.65 |
| CN(c1ccccc1C(=O)Nc1ccccc1Oc1ccccc1)S(=O)(=O)c1ccccc1 | 0.02 |
| O=c1cc(NCCCNC2CCc3ccc(Cl)cc32)[nH]c2ccccc12 (stereo not given) | -2.61 |
| Nc1oc2c(CN3CCCCCC3)c(O)ccc2c(=O)c1-c1nc2ccccc2s1 | -1.92 |
| NC1=NC(CCc2ccccc2)N(c2ccccc2)C(N)=N1 (stereo not given) | 10.1 |
| Cc1nc(C)c(-c2ccc(Sc3ccc(Cl)cc3)cc2)c(O)c1Br | -2.06 |
| Cc1c(Cn2ncc(N3CCC(N)CC3)c(Cl)c2=O)cccc1NC(=O)Nc1ccc(-c2ccccc2)cc1 | 3.52 |
| Fc1ccc2[nH]c(-c3ccc(-c4ccc(CNCCc5ccncc5)cc4)cc3)nc2c1 | 4.9 |
| CS(=O)(=O)c1ccc(CCNCc2ccc(-c3ccc(CN(C(=O)C4CC(=O)c5ccccc54)C4CCN(Cc5ccccc5)CC4)cc3)nc2)cc1 (stereo not given) | 1.6 |
| CCCCn1c(-c2ccco2)nc2c(c(=O)c3ccccc3n2C)c1=O | 8.79 |
| Cc1cc(N)c2cc(NC(=O)c3cc4ccccc4s3)ccc2n1 | -0.05 |

target: Hexose transporter 1 (Plasmodium falciparum) (UniProt O97467); assay: ST_JUDE_LEISH: Cytotoxicity at 2uM final concentration against transgenic Leishmania Mexicana promastigotes LmPfHT that are glucose transport deficient and complemented with the Plasmodium falciparum hexose transporter. Activity is measured by DNA content using SYBR green in vitro; type: functional

| Compound | inhibition [%] |
| --- | --- |
| O=C(Nc1ccc(OC2CCN(Cc3ccccc3)C2)c(Cl)c1)c1ccc(F)cc1 (stereo not given) | 1.99 |
| Cc1[nH]c(C)c(-c2ccc(OCc3ccc(OC(F)(F)F)cc3)nc2)c(=O)c1Br | 13.8 |
| Nc1nc(N)c2c(Oc3cccc(Cl)c3)cccc2n1 | 1.79 |
| Oc1ccc(CCNc2nc(NCCCOc3cc(CN4CCCCC4)ccc3F)nc(N3CCNCC3)n2)cc1 | 4.72 |
| COc1cc(-c2nnc(SCC(=O)Nc3cc(C)on3)n2C)cc(OC)c1O | 7.61 |
| COc1ccc(C2SCC(=O)N2CCc2ccc(OC)c(OC)c2)cc1 (stereo not given) | 1.37 |
| O=C(NC1CCCc2ccccc21)[C@@H]1CCCN1C(=O)c1ccc(O)c(-c2cccc([N+](=O)[O-])c2)c1 (stereo not given in full) | 1.92 |
| O=C(COc1ccc(F)cc1)NC1CCN(c2ccnc3cc(Cl)ccc23)C1 (stereo not given) | 6.11 |
| Cc1cc(-c2cccc(CNCc3ccc(F)cc3)c2)ccc1S(=O)(=O)NCCN1CCCC1 | 0.36 |
| Cc1cc(C2CCN(CCCCNC(=O)c3ccc(-c4ccc(C(F)(F)F)cc4)cc3)CC2)c(C)cc1OCCOC1CCCCO1 (stereo not given) | -0.6 |
| Cn1nc(-c2ccc(NC(=O)Nc3cc(C(F)(F)F)ccc3F)c(F)c2)c2cnc(NCCCn3ccnc3)nc21 | -1.5 |
| COc1cc(OC)cc(-c2nc3ccc(OCCN(C)C)c(C#N)c3[nH]2)c1 | 4.09 |
| COc1cc(NC(=O)c2c(-c3c(Cl)cccc3Cl)noc2C)c(OC)cc1Cl | 4.65 |
| CCCc1cc(OC)c(C[C@H]2c3cc(O)c(Cl)cc3CCN2C)cc1OC | 1.13 |
| CC(CN1CCN(C)CC1)C(=O)Nc1ccc(-c2ccc(-c3nc4cc(F)ccc4[nH]3)cc2)cc1 (stereo not given) | 3.05 |
| CC(=O)c1cccc(S(=O)(=O)NCCCNc2nc3cc(C)cc(C)c3cc2C#N)c1 | 1.78 |
| COc1c(C2CCN(CCCCNC(=O)c3ccc(-c4ccc(C#N)cc4)nc3)CC2)ccc2c1CCCC2 | 2.03 |
| Cc1cc([N+](=O)[O-])ccc1NC(=O)Nc1cccc(C(F)(F)F)c1 | 3.9 |
| CN1CCN(c2cc3c(cc2Cl)CCN3C(=O)Cc2ccc(Cl)c(NC(=O)Nc3cccc(C#N)c3)c2)CC1 | -0.51 |
| CN1CCN(c2ccnc3ccc(NC(=O)Nc4ccc(-c5ccncc5)c(C#N)c4)cc23)CC1 | -2.42 |

| Compound | inhibition [%] |
| --- | --- |
| O=C(C=Cc1cccs1)Nc1ccc(-c2nc3ccccc3[nH]2)cc1 | 0.72 |
| COc1cc(Cc2cnc(N)nc2N)cc(OCCCCC2SC(=O)NC2=O)c1OC (stereo not given) | 0.84 |
| COc1ccc(S(=O)(=O)NC2CCN(CCCOc3ccnc4cc(Cl)ccc34)C2)cc1OC (stereo not given) | 3.81 |
| CN1CCCC1CCNCc1cccc(-c2cnc(N(C)C3CCCCC3)nc2)c1 (stereo not given) | 102 |
| O=C(Cn1cc(C(F)(F)F)cc(Cl)c1=O)N1CCN(S(=O)(=O)c2ccc(Cl)cc2)CC1 | 1.76 |
| COc1ccc(CN2CCC(NCc3ccc(C(F)(F)F)cc3)CC2)cc1 | 14.1 |
| CN(C)CCCOc1ccccc1CN1CC[C@H](NC(=O)c2ccc(Cl)c(Cl)c2)C1 | -0.54 |
| Cc1ccccc1C1CCN(C2CCC(NC(=O)/C=C/c3ccc(C(F)(F)F)cc3F)CC2)CC1 (stereo not given) | 0.43 |
| Cc1cccc(NC(=O)NCc2ccccc2)n1 | 1.46 |
| Nc1nc(N)c2c(n1)CCc1cc(Br)ccc1-2 | 4.52 |
| CN(c1ccccc1C(=O)Nc1ccccc1Oc1ccccc1)S(=O)(=O)c1ccccc1 | 0.41 |
| O=c1cc(NCCCNC2CCc3ccc(Cl)cc32)[nH]c2ccccc12 (stereo not given) | -0.73 |
| Nc1oc2c(CN3CCCCCC3)c(O)ccc2c(=O)c1-c1nc2ccccc2s1 | 6.76 |
| NC1=NC(CCc2ccccc2)N(c2ccccc2)C(N)=N1 (stereo not given) | 9.38 |
| Cc1nc(C)c(-c2ccc(Sc3ccc(Cl)cc3)cc2)c(O)c1Br | -1.57 |
| Cc1c(Cn2ncc(N3CCC(N)CC3)c(Cl)c2=O)cccc1NC(=O)Nc1ccc(-c2ccccc2)cc1 | 4.24 |
| Fc1ccc2[nH]c(-c3ccc(-c4ccc(CNCCc5ccncc5)cc4)cc3)nc2c1 | 2.46 |
| CS(=O)(=O)c1ccc(CCNCc2ccc(-c3ccc(CN(C(=O)C4CC(=O)c5ccccc54)C4CCN(Cc5ccccc5)CC4)cc3)nc2)cc1 (stereo not given) | 1.34 |
| CCCCn1c(-c2ccco2)nc2c(c(=O)c3ccccc3n2C)c1=O | 5.89 |
| Cc1cc(N)c2cc(NC(=O)c3cc4ccccc4s3)ccc2n1 | -1.3 |
